High-throughput results (PubChem BioAssay)
GPT2 inhibitor – Primary qHTS assay for inhibitors of Glutamate pyruvate transaminase 2 (GPT2); 0.25% of 100,000 active; Potency, µM (series often up to 57.7 µM), inactives show at the top dose activity change, negative = inhibition, actives largely listed as inhibitors; AID 1671188, 2021; Recombinant GPT2, coupled pyruvate oxidase/HRP Amplex Red fluorescence; further: nearly all actives have a fitted effect of over 60% in size
Target sequence (Q8TD30 whole entry, looked up): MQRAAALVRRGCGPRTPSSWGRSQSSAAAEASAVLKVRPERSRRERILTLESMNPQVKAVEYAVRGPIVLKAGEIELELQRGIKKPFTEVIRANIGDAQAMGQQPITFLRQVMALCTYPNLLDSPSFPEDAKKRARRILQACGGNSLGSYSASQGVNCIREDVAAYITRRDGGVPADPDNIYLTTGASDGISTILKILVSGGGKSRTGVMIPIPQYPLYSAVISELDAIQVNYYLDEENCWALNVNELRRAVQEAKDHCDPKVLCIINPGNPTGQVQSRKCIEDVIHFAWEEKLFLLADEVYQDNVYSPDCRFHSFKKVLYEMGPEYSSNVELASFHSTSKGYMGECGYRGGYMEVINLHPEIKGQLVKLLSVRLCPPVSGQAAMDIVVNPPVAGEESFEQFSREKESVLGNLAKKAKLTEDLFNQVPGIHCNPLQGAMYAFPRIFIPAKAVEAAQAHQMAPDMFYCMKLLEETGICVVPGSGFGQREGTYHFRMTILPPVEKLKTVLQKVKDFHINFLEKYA
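GPT2 10ng/uL, a-KG 250uM, L-Ala 2mM, HEPES pH7.5 + 0.0001% Tween; 30 min RT. Then Amplex mix (PO/HRP/ThPP), 30 min RT dark, fluorescence. AOA 50uM used as positive control.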
HEK cytotox – Cytotoxic Profiling in HEK 293 Cell Line of Diverse Libraries Using Quantitative High-Throughput Screening; AID 1345083, 2018; Potency, µM (highest dose often 115 µM), for the others: at the highest dose activity change, negative = cytotoxicity, most hits filed as inhibitors; 6.6% of 94,000 active; HEK 293 viability, ATP luminescence (CellTiter-Glo), 48-72 h; further: nearly all actives have a fitted effect of over 60% in size
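CellTiter-Glo luminescence (cellular ATP) was read after 48 or 72 hr of compound exposure at 37 degree Celsius. Cells were HEK 293 plated at 250 cells/well.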
NIH3T3 tox – Cytotoxic Profiling in NIH 3T3 Cell Line of Diverse Libraries Using Quantitative High-Throughput Screening | 4.3% of 94,000 active | Potency, µM (series often up to 96.7 µM), inactives show at the highest dose activity change, negative = cytotoxicity, most hits filed as inhibitors | NIH 3T3 viability, CellTiter-Glo ATP luminescence, 48-72 h; further: nearly all actives have a fitted effect of over 55% in size
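Cytotoxicity is measured as loss of cellular ATP: NIH 3T3 cells (400/well) are exposed to compound for 48 or 72 hr at 37 °C, then CellTiter-Glo luminescence is imaged after 10 min at room temperature.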
Luciferase inh – Firefly luciferase inhibition profiling of diverse chemical library using quantitative high-throughput screening | purified P. pyralis luciferase, luminescence, biochemical | Potency, µM (highest dose often 115 µM), hits mostly inhibitors | 2.5% of 76,000 active; further: nearly all actives have a fitted effect of over 65% in size
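Luminescence read by CCD imaging after purified firefly luciferase (10nM final) was added to substrate buffer holding 10uM D-luciferin and 10uM ATP, pH 7.5, pre-dosed with compound.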
NPR1 antag – Natriuretic polypeptide receptor (hNpr1) antagonism - Primary qHTS; Atrial natriuretic peptide receptor 1 (Homo sapiens), P16066; HEK293 hNpr1 GloSensor cGMP, ANP-stimulated luminescence; Potency, µM (top dose mostly 46.3 µM), for inactives: at the top dose activity change, negative = inhibition, usual class: inhibitors; 1.6% of 76,000 active; AID 1347048, 2019; calls by dose curve; further: nearly all actives have a fitted effect of over 60% in size
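HEK293 cells stably expressing human Npr1 and cGMP GloSensor pGS-40F, loaded 2 h with 2% GloSensor reagent, given compound 30 min at room temperature. Luminescence read before and 20 min after 0.1 nM hNppA.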
Starred values were filed as active, the others as inactive; i = inactive; ? = inconclusive; / = no result shown; ! = not active in a repeat; [ ] = remark or other dose. Shown are actives, neighbours in structure and some others; about 10% of the full set was active somewhere. Unless noted, the call rests on the fitted dose curve; in most records, active means well fitted curve in the direction sought with a large enough effect; inconclusive means small, poorly fitted or top-dose-only effect, or another doubt; inactive means no such curve, though single readings can be large; an effect the other way counts as inactive or inconclusive. On the % scale 0 is the no-effect control and ±100 the full control effect; potency means the concentration at half of the fitted maximal effect.

SMILES	GPT2 inhibitor	HEK cytotox	NIH3T3 tox	Luciferase inh	NPR1 antag
O=C(NC1CCCN(c2cc(-c3ccc(F)cc3)[nH]n2)C1)c1ccc2cc[nH]c2c1 (stereo not drawn)	-21%	35µM*	35µM*	28µM*	-22%
CCC(C)NC(=O)Cn1cccc1-c1nc(-c2ccc(OC)c(F)c2)no1 (stereo not drawn)	1%	?	?	i	0%
O=C(NC1CCCCCCC1)C1CCN(C(=O)c2ncn3c2COC(c2ccccc2)C3)CC1 (stereo not drawn)	3%	6%	1%	18µM*	-22%
O=C(C1CCOCC1)N1CCc2c(n(Cc3ccccc3)n(-c3ccccc3)c2=O)C1	-1%[88.5 µM]	4%[172 µM]	100µM*	i	-1%[70.6 µM]
CC(=O)Nc1ccc(S(=O)(=O)N[C@@H]2C=C[C@@H](c3c(C)nn(-c4ccc(C(C)(C)C)cc4)c3C)C2)cc1	-5%	45µM*	?	45µM*	-15%
Cc1ccc(CN2CCc3nc(C(=O)NCc4ccccc4)oc3CC2)o1	-3%[88.5 µM]	-16%[172 µM]	?	i	5%[70.6 µM]
CC(=O)Nc1cccc(-c2cnc3n[nH]c(-c4ccc5c(c4)OCO5)c3n2)c1	?	22µM*	25µM*	?	-26%[70.6 µM]
c1ccc2ncc(CN3CC[C@H](c4nc5ccccc5[nH]4)C3)cc2c1	-4%[88.5 µM]	71µM*	?	i	-16%[70.6 µM]
Cc1ccc(-c2c(C(=O)NCCc3ccccc3)nc3sccn23)cc1	i	45µM*	18µM*	/	/
COc1ccccc1-c1ccc(CN2CCCCC2C(=O)NC2CCCC2)cc1 (stereo not drawn)	/	35µM*!	?	/	/
CC(=O)N1CC2(CCCN(Cc3ccc(Cl)cc3)C2)Cc2ccccc21 (stereo not drawn)	1%	?	-19%	/	/
Cc1ccc(Nc2ccnc(N3CCCN(C(=O)Cc4cccc(Cl)c4)C3)n2)cc1	4%	13µM*	28µM*	/	/
O=C(c1c(F)cccc1F)N1CCC(n2cc(-c3nc(-c4ccccc4)no3)nn2)CC1	-34%	?	?	i	1.1µM*
CC(C)CN1CC[C@H](c2nc3ccccc3n2C)C1	-5%[88.5 µM]	?	-24%[230 µM]	22µM*	0%[70.6 µM]
COCCCNC(=O)c1cn2cc(-c3cccc(C#N)c3)sc2n1	-16%	?	45µM*	/	/
O=C(NCc1cccs1)c1ccc2nnc(Cc3ccc(Cl)cc3)n2c1	-6%	45µM*	?	/	/
O=C(NC1CCN(Cc2cccc(-c3cccs3)c2)CC1)c1ccc(C(F)(F)F)cc1	i	?	?	/	/
COc1cc(CNC(=O)c2nc3cccnc3n(CC(C)C)c2=O)cc(OC)c1	-13%	-8%	-17%	/	/
COc1ccc(C(=O)N2CCCN(c3cc(-c4ccc(OC)cc4)[nH]n3)CC2)cc1	-21%	?	-27%	i	-21%
O=C(Cc1ccc(F)cc1)N1CCN(c2nccc(Nc3ccccc3Cl)n2)CC1	i	40µM*	28µM*	/	/
Cc1ccc2nc([C@H]3CCN(C(=O)C4CC4)C3)[nH]c2c1	-3%[88.5 µM]	-14%[230 µM]	-27%[174 µM]	i	0%[70.6 µM]
Cn1cc(-c2cc3c(ccn3Cc3ccncc3)c(N3CCOCC3)n2)cn1	i	-11%[172 µM]	?	i	-1%[70.6 µM]
O=C(NCC1CCCN(C(=O)c2ccc3[nH]ccc3c2)C1)c1ccc(-c2ccccc2)cc1 (stereo not drawn)	-4%	18µM*	?	?	11µM*
CN1CCN(C(=O)c2ccc(-c3ccc(N4CCSCC4)nc3)cc2)CC1	i	?	?	35µM*	-29%
COc1ccc(NC(=O)C2(C)CN(C)Cc3ccc(NCc4ccccc4)nc32)cc1 (stereo not drawn)	1%[88.5 µM]	?	45µM*	i	-17%[70.6 µM]
SMILES	GPT2 inhibitor	HEK cytotox	NIH3T3 tox	Luciferase inh	NPR1 antag
CC1=C[C@@H](CN2CCN(c3ncccn3)CC2)[C@H](C(C)C)C[C@H]1Cc1nnc(-c2cncn2C)o1	1%	35µM*	?	i	-18%
CCCNC(=O)c1cccc2c1CCN2C(=O)Nc1ccc(OC)cc1	2%	?	?	0.35µM*	5µM*
COc1ccccc1-c1[nH]nc2ncc(-c3ccccc3C)nc12	-5%[88.5 µM]	50µM*	50µM*	i	-17%[70.6 µM]
COc1ccc(S(=O)(=O)NC[C@@H]2C=C(C)[C@H](CC(=O)N3CCN(C)CC3)C[C@H]2C(C)C)cc1	-5%	?	?	i	2%
O=C(NCc1cccc(C(F)(F)F)c1)c1nc2sccn2c1-c1cccc(C(F)(F)F)c1	i	35µM*	?	/	/
O=C(O)[C@@H]1CN(Cc2ccccc2)C[C@@H]1C(=O)N1CCOCC1	i	-16%	-17%	i	-11%
Cn1c(CO[C@H]2CN(Cc3cnc4ccccc4c3)C[C@H]2F)nc2ccccc21	i	79µM*	?	i	?
CCCNc1cc(N2CCC(CCC(=O)N3CCN(c4cccc(C)c4)CC3)CC2)ncn1	i	20µM*	?	?	?
O=C(CCC1CCCN(S(=O)(=O)c2ccccc2)C1)NCC1CCCCC1 (stereo not drawn)	i	?	?	i	?
O=C(NCc1ccc(Cl)cc1)c1ccc(N2CC3CC(C2)[C@H]2CCCC(=O)N2C3)nc1 (stereo partly drawn)	?	?	?	i	-1%
Cc1ccc(-n2c(C3CCN(C(=O)c4ccc(C(C)(C)C)cc4)CC3)n[nH]c2=O)cc1	i	?	?	i	-19%
COc1ccc(N2CCN(c3nc(C(=O)NCC4CCCCC4)cs3)CC2)cc1	i	-26%	-10%	i	-15%
Cc1ccc(F)cc1C(=O)Nc1ccc(C(=O)N2Cc3cccn3Cc3ccccc32)c(Cl)c1	i	/	/	/	/
Cn1nccc1-c1cn(C)c(=O)n2cc(COc3ccc(Cl)cc3)nc12	i	-2%[172 µM]	?	i	0%[70.6 µM]
Cc1ccc(-c2cc3c(ccn3Cc3cccnc3)c(C3=CCOCC3)n2)cn1	i	45µM*	?	i	-1%[70.6 µM]
Cc1cc(C)n(Cc2ccc(C(=O)N3CCCCCC3c3nnc(-c4ccccc4)o3)o2)n1 (stereo not drawn)	i	?	?	/	/
